Among all 94,000 compounds or so, about 2,100 (2.2%) were called active. What follows is part of a selection rich in actives, with near analogues and random picks from the rest. Values without a mark were called inactive. Rule as the data show it: active = activity change below about -80%; inconclusive = no clear call, values can overlap the other calls; inactive = above that.

Results on 14 compounds are retold here after PubChem BioAssay AID1159554 (Broad Institute, 2015).

The experiment is described as follows: Dd2 malaria parasite growth inhibition – SYBR Green fluorescence, single dose replicates, primary screen (AID 1159554). The note with it: P. falciparum Dd2 growth, 72 h, at 10 µM, stronger effect = lower value.
For the compound `O=C(C[C@H]1CC[C@@H]2[C@H](COC[C@@H](O)CN2Cc2cc(F)cc(F)c2)O1)NC1CCC1`, the activity change was -26.6%.
For the compound `CN1C(=O)c2cc(NC(=O)C3CCOCC3)ccc2OC[C@@H]2O[C@@H](CC(=O)NCC3CC3)CC[C@@H]21`, the activity change was 6.17%.
As to `C/C=C/c1ccccc1[C@@H]1[C@@H](CO)N(S(=O)(=O)c2cccc(F)c2)[C@H]1C#N`, the activity change is -88% (active).
`COCC#Cc1ccc([C@@H]2[C@@H](CO)N3C(=O)CN(C(=O)C4CCCC4)C[C@@H]23)cc1`: the activity change was -28.5%.
With `C[C@H]1CN([C@@H](C)CO)C(=O)Cc2cc(NC(=O)Nc3ccc4c(c3)OCO4)ccc2O[C@H]1CN(C)Cc1ccc(C(=O)Nc2ccccc2N)cc1`, the activity change is -81.3% (active).
Turning to `C/C=C/c1ccccc1[C@H]1[C@@H](C#N)N(C(=O)Cc2ccccn2)[C@@H]1CO`, the activity change is 1.87%.
As to `O=C(CC1CC1)N[C@@H]1C[C@@H]2O[C@H](CO)CC[C@@H]2O[C@@H]1CCc1ccc(C#Cc2ccccc2)cc1`, the activity change is -36.1%.
The result for `COCC(=O)N1CC2(C1)[C@H](c1ccc(-c3cccc(F)c3)cc1)[C@@H](CO)N2C(=O)COC` reads 11.2%; that for `O=C(c1ccc(F)cc1)N1CC(=O)N2[C@H](C1)[C@@H](c1ccc(C#CC3CC3)cc1)[C@@H]2CO`, -8.1%.
With `CC=Cc1ccc2n(c1=O)C[C@@H]1[C@@H](CO)[C@H](C(=O)NCC)[C@H]2N1CCC(F)(F)F` (mixture of isomers) the figure was 0.676%; with `COc1ccc(S(=O)(=O)Nc2ccc3c(c2)CC(=O)N([C@@H](C)CO)C[C@@H](C)[C@@H](CN(C)Cc2ccc(C(=O)Nc4ccccc4N)cc2)O3)cc1`, -80.3% (active).
For the compound `CCC(=O)N1C[C@H](C)[C@H](OC)CN(C)C(=O)c2cc(NC(=O)Nc3cccc(F)c3)ccc2OC[C@@H]1C`, the activity change was -86.1% (active).
Take `O=C1CN(Cc2ccccc2)C[C@H]2[C@H](c3ccc(-c4ccccc4)cc3)[C@@H](CO)N12`: the activity change is -11%.
Turning to `CNC(=O)C[C@@H]1CC[C@@H]2[C@@H](COc3ccc(NC(=O)c4ccc5c(c4)OCO5)cc3C(=O)N2C)O1`, the activity change was -13.2%.
